Assay results: PubChem BioAssay (Tox21)
Inconclusive results are not listed. Calls of active or inactive are those of the source. Unless noted, calls come from the whole dose curve; as a rule, active = well fitted curve in the direction sought with a large enough effect in the repeat runs; inconclusive = weak or mixed curves; inactive = no such curve, though single readings can be large; an effect the other way counts as inactive or inconclusive.

Key:
[1] = qHTS assay to identify small molecule antagonists of the retinoid acid receptor (RAR) signaling pathway - cell viability counter screen (AID 1159551); note: nearly all actives have a fitted effect of over 35% in size
Outline: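 Cytotoxicity counter screen in C3RL4 cells: 6 h compound exposure with 1 uM retinol (final), viability from cellular ATP by luminescence.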

[2] = qHTS assay to identify small molecule antagonists of the retinoic acid receptor (RAR) signaling pathway (AID 1159552; note: nearly all actives have a fitted effect of over 50% in size)
Outline: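 Luminescence from a RARE luciferase reporter in C3RL4 cells served as read-out. Cells received compounds together with 1 uM final retinol and incubated 6 hr at 37 C before detection reagent was added for 30 min at room temperature.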

[3] = qHTS assay to identify small molecule agonists of the retinoic acid receptor (RAR) signaling pathway (AID 1159553); note: potency is the fitted concentration of half-maximal effect
Outline: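 Agonist activity was scored in C3RL4 cells bearing a retinoic acid response element luciferase construct. Cells were treated with compounds for 6 hr at 37 C, and luciferase signal was measured as luminescence.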

[4] = qHTS assay to identify small molecule antagonists of the estrogen related receptor (ERR) signaling pathway from Tox21 library - cell viability counter screen (AID 1224834); note: nearly all actives have a fitted effect of over 30% in size; note: potency is the fitted concentration of half-maximal effect
Outline: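 Cytotoxicity of test substances is gauged in the same ERR cells used for the antagonist screen, after 17.5 h of compound treatment at 37 C, by CellTiter-Fluor fluorescence measured after 30 min.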

[5] = qHTS assay to identify small molecule antagonists of the estrogen related receptor (ERR) signaling pathway - cell viability counter screen (AID 1224818);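 note: series mostly up to about 46 µM; viability measured after 17.5 h of compound exposure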
Outline: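 Cells carrying the ERR pathway reporter were seeded and incubated for 6 hours before compound addition. After a 17.5-hour exposure at 37 C, live-cell protease activity was measured by CellTiter-Fluor fluorescence following 30 minutes of incubation.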

[6] = qHTS assay to identify small molecule antagonists of the estrogen related receptor signaling pathway with the pleiotropic PPARgamma coactivator (PGC) cell viability counter screen (AID 1224822;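 note: series mostly up to about 46 µM; viability read after 17.5 h compound exposure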)
Outline: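 Seed PGC/ERR cells (2,000/well); incubate 6 h at 37 C/5% CO2; pin-transfer compounds in DMSO; incubate 17.5 h at 37 C; add CellTiter-Fluor; after 30 min read fluorescence.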

[7] = qHTS assay to identify small molecule antagonists of the estrogen related receptor (ERR) signaling pathway (AID 1224819; note: potency is the fitted concentration of half-maximal effect; nearly all actives have a fitted effect of over 50% in size)
Outline: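 Compounds dissolved in DMSO were pin-transferred onto ERR cells that had been plated 6 h earlier, and cells were then incubated 18 h at 37 C; signal was luciferase luminescence via One-Glo.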

[8] = qHTS assay to identify small molecule agonists of the estrogen related receptor (ERR) signaling pathway (AID 1224820)
Outline: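 Cells: ERR line from NTP, 2,000/well. Pre-incubation 6 h, 37 C/5% CO2. Compound (DMSO) pin transfer, 18 h 37 C. One-Glo, 30 min RT, luminescence.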

[9] = tested on: estrogen-related receptor alpha (ERRalpha) with PGC-1alpha coactivator, human; assay: qHTS assay to identify small molecule antagonists of the estrogen related receptor signaling pathway with the pleiotropic PPARgamma coactivator (PGC) (AID 1224821; calls by dose curve;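 note: series mostly up to about 46 µM; lower luminescence signal means antagonism of PGC/ERR signalling; nearly all actives have a fitted effect of over 50% in size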)
Outline: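 Luminescent read-out (One-Glo, 30 min at room temperature) following 18 h treatment of PGC/ERR cells at 37 C with compounds delivered in DMSO. Cells had settled 6 h at 37 C/5% CO2 before dosing.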

[10] = qHTS assay to identify small molecule agonists of the estrogen related receptor signaling pathway with the pleiotropic PPARgamma coactivator (PGC) (AID 1224823)
Outline: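 Steps: plate PGC/ERR cells at 2,000 cells/well; incubate 6 h, 37 C/5% CO2; pin-transfer compounds (DMSO); incubate 18 h, 37 C; add One-Glo; 30 min RT; read luminescence.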

Measured: Potency

CC(CN=Cc1ccccc1O)N=Cc1ccccc1O (configuration not stated)
inactive: [1] | [2] | [3] | [4]

COc1ccc(/C=C/S(=O)(=O)NC(=O)c2ccc(C)cc2Cl)cc1
inactive: [1] | [2] | [3] | [4]

COC(=O)C(C)(C)C
inactive: [1] | [2] | [3]

CC(C)(Cc1c[nH]c2ccccc12)NCC(O)COc1ccccc1C#N (configuration not stated)
inactive: [1] | [2] | [3]

CCOCCn1c(N2CCCN(C)CC2)nc2ccccc21
inactive: [1] | [2] | [3] | [4]

CCCC1CCCC(=O)O1 (configuration not stated)
inactive: [1] | [2] | [3] | [4]

O=Cc1ccc(Cl)c([N+](=O)[O-])c1
inactive: [1]

CC(C)C/C=C(\C=O)c1ccccc1
inactive: [1] | [2] | [3]

Oc1ccc(CCNCCCCCCNCCc2ccccc2)cc1O
inactive: [1] | [2] | [3]

O=C(O)c1ccncc1
inactive: [1] | [2] | [3] | [4]

C(/C=C/C=C/Nc1ccccc1)=Nc1ccccc1
inactive: [1] | [2] | [3] | [4]

CC(C)NC(=O)c1ccccc1N
inactive: [1] | [2] | [3] | [4]

CS(C)=O
inactive: [1] | [2] | [3] | [4]

CO[C@@H]1[C@@H](O[C@@H]2O[C@H](C)[C@@H](O[C@H]3C[C@@](C)(O)[C@@H](O)[C@H](C)O3)[C@H](N(C)C)[C@H]2O)[C@@H](CC=O)C[C@@H](C)[C@@H](O[C@@H]2CC[C@H](N(C)C)[C@@H](C)O2)/C=C/C=C/C[C@@H](C)OC(=O)C[C@H]1OC(C)=O
inactive: [1] | [2] | [3] | [4]

N#C[C@@H]1CC(F)(F)CN1C(=O)CNC1CC2CCC(C1)N2c1ncccn1 (some centres not stated)
inactive: [1] | [2] | [3] | [4]

CCCCCCCCCCCCCCCCN
inactive: [1] | [2] | [3] | [4]

O=C1OC(=O)C2CC=CCC12 (configuration not stated)
inactive: [1] | [2] | [3] | [4]

COc1ccc(C(=O)Nc2ccccc2)cc1[N+](=O)[O-]
inactive: [1] | [2]
active: [3] 30.9 µM

CCC(C)CCCC(C)(C)O (configuration not stated)
inactive: [1] | [2] | [3] | [4]

CCc1c(C)[nH]c2c1C(=O)C(CN1CCOCC1)CC2 (configuration not stated)
inactive: [1] | [2] | [3] | [5] | [6] | [4]

O=C1c2ccccc2C(=O)c2c1ccc(O)c2O
inactive: [1] | [2] | [3]

N#CCCCC(C#N)CCC#N (configuration not stated)
inactive: [1] | [2] | [3] | [4]

CCCCCCCCCCCCCCCCC(=O)O
inactive: [1] | [2] | [3] | [4]

CC(=O)Nc1ccn(C2COC(COC(=O)c3ccccc3)O2)c(=O)n1 (configuration not stated)
inactive: [1] | [2] | [3] | [4]

O=c1[nH]nc(-c2ccc([N+](=O)[O-])o2)o1
inactive: [1] | [2]

O=C1c2ccccc2C(=O)C1c1ccc2ccccc2n1
active: [3] 0.108 µM
inactive: [1] | [2]

COC(=O)/C=C/C(C)=C\C=C\C(C)=C\C=C\C=C(C)\C=C\C=C(C)\C=C\C(=O)O
active: [3] 61.1 µM
inactive: [1] | [2]

CC1=C(C)C(=O)C(CCCCC#CCCCC#CCO)=C(C)C1=O
inactive: [1] | [2] | [3] | [8] | [9] | [10]
active: [7] 12.8 µM | [4] 23.7 µM

Cc1cc(C)n(CO)n1
inactive: [1] | [2] | [3] | [4]

CCCc1nc(C)c2c(=O)[nH]c(-c3cc(S(=O)(=O)N4CCN(CC)CC4)ccc3OCC)nn12
inactive: [1] | [2] | [3] | [4]

Nc1ncnc2c1ncn2[C@@H]1O[C@H](CO)[C@@H](O)[C@H]1O
inactive: [1] | [2] | [3] | [4]

CC1(C)CC(O)CC(C)(C)N1[O]
inactive: [1] | [2] | [3] | [4]

CCC(=O)O[C@@H]1C[C@H]2CC[C@]1(C)C2(C)C
inactive: [1] | [2] | [3] | [4]

COc1ccc(/C=C/c2cc(OC)cc(=O)o2)cc1
inactive: [1] | [2]
active: [3] 2.79 µM

O=C(N[C@@H](Cc1ccccc1)[C@@H](O)C(=O)N1C[C@@H](O)[C@@H](O)C1)c1cc2cc(Cl)ccc2[nH]1
inactive: [1] | [2] | [3]

CC(=O)c1ccc(Cl)c(Cl)c1Cl
inactive: [1] | [2] | [3] | [4]

CC1=C(C)C(=O)C(C(CCCCCC(=O)O)c2ccccc2)=C(C)C1=O (configuration not stated)
inactive: [1] | [2] | [3] | [4]

CC(C)CC(C)(C)C
inactive: [1] | [2] | [3]

Nc1ccc(C(=O)Oc2ccccc2)c(O)c1
active: [3] 3.35 µM
inactive: [1] | [2] | [4]

CCCN(C1CCN(C(=O)C2CCNCC2)CC1)[C@@H]1CCc2ccc(OC)cc2C1
inactive: [1] | [2] | [3] | [4]

Cc1cccc(C)c1NC(=O)CN1CCCC1
inactive: [1] | [2] | [3] | [4]

CCc1ccc(C(=O)C(C)CN2CCCCC2)cc1 (configuration not stated)
inactive: [1] | [2] | [3] | [4]

CCCCCCCCOCCCN
inactive: [1] | [2] | [3] | [4]
